Screening data deposited in PubChem by National Center for Advancing Translational Sciences (NCATS).
FMDV antiviral – antivirals against foot and mouth disease virus; FMDV antiviral cell-based qHTS; 410,000 compounds, 1.2% hits; Potency, µM (doses to about 57.9 µM), for the others: at the top dose activity change, negative = inhibition, usual class: inhibitors; calls by dose curve; tested in HEK293T cells; further: read-out not given here; nearly all actives have a fitted effect of over 45% in size
Vaccinia Venus – vaccinia inhibition (Venus reporter); Potency, µM (doses to about 36.5 µM), for inactives: at the highest dose activity change, negative = inhibition, most hits filed as inhibitors; 330,000 compounds, 0.46% hits; AID 720580; Vaccinia virus Venus reporter expression, fluorescence; calls by dose curve; tested in A549 cells; further: nearly all actives have a fitted effect of over 30% in size
Giardia FBPA inh – inhibitors of Giardia lamblia fructose-1,6-bisphosphate aldolase | Potency, µM (titrated, usually from 59.6 µM), without a hit: top-dose activity, negative = inhibition, most hits filed as inhibitors | 290,000 compounds, 0.71% hits | A8B2U2 | purified Giardia FBPA | AID 2451; active means well fitted inhibition curve with a large enough effect; inconclusive means small, poorly fitted or top-dose-only effect, or effect the other way; further: nearly all actives have a fitted effect of over 55% in size
Target sequence (A8B2U2 whole entry, looked up): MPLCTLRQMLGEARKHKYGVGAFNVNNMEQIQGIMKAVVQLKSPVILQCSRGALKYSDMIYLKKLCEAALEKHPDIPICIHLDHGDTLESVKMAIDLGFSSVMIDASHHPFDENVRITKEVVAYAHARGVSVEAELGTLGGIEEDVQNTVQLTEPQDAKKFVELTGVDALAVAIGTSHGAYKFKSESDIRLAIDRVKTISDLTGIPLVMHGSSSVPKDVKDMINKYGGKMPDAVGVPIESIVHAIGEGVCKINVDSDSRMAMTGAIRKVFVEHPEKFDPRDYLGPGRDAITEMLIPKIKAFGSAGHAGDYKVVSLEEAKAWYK
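Giardia FBPA (40 nM reagent) was preincubated 10 min at RT with compound (up to 57.5 uM final), then substrate plus GAPDH/TPI/NAD/arsenate coupling system with diaphorase/resazurin was added; resorufin fluorescence (525/598 nm) was read after 20 min.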
Vaccinia mCherry – vaccinia inhibition (mCherry reporter). Vaccinia virus mCherry reporter infection, fluorescence. Potency, µM (titrated, usually from 36.5 µM), without a hit: at the highest dose activity change, negative = inhibition, usual class: inhibitors. 310,000 compounds, 0.63% hits. AID 720579; calls by dose curve; tested in A549 cells; further: nearly all actives have a fitted effect of over 35% in size
The depositor's hits bear a star; i = inactive; u = inconclusive; x = not tested or not shown; [ ] = dose if it differs, or a comment. The list is not random: actives were taken first. Their share in the collection is about 2.2%. On the % scale 0 is the no-effect control and ±100 the full control effect; potency means the concentration at half of the fitted maximal effect.

SMILES	FMDV antiviral	Vaccinia Venus	Giardia FBPA inh	Vaccinia mCherry
O=S(=O)(Nc1cc(O)cc2cccnc12)c1ccc(Br)s1	x	x	3.2µM*	x
CC(=O)c1c(C)[nH]c(C(=O)OCC(=O)Nc2ccc(C)cc2[N+](=O)[O-])c1C	5µM*	x	-3%	x
COc1cc(C2c3cc4c(cc3CC3COC(=O)C32)OCO4)cc(OC)c1O (stereo not drawn)	-12%	u	x	-24%
COc1ccc2c(c1)c1nnc(SCCN3CCOCC3)nc1n2C	x	-11%	x	-8%
Cc1ccc(C2CC(=O)Oc3cc(C)c(Cl)c(C)c32)cc1 (stereo not drawn)	x	x	-1%[89.2 µM]	x
CCOc1ccccc1/C=N/Nc1ccnc(=O)[nH]1	22%	-21%	-10%	-7%
COc1cc(CN2CCc3nc(N4CCN(c5ncccn5)CC4)ncc3C2)cc(OC)c1OC	28µM*	u	x	-25%
Cc1cc(C)cc(N2C(=O)NC(=O)/C(=C\C=C\c3ccco3)C2=O)c1	14µM*	22%	0%	-4%
O=C(N/N=C/c1c(O)ccc2ccccc12)c1[nH]ncc1Br	64%	u	-22%	2.5µM*
Cn1c(O)c(/C=N/NC(=O)c2cc3ccccc3cc2O)c2ccccc21	0%	u	27%	7.9µM*
Cc1ccc(C#N)c(SCc2nnc(-c3ccc(Cl)cc3)o2)n1	20µM*	-11%	3%	-12%
COc1ccccc1Nc1nc(NCCO)c2ccccc2n1	x	x	8%	x
O=C(NC(=S)Nc1ccccc1[N+](=O)[O-])c1ccccc1	37%	-16%	u	-20%
CN(C)c1ccc(-c2ccc3ncnc(NC4CC4)c3c2)cc1	-11%	x	-9%	x
Cc1ccccc1/C=N/Nc1nc2ccccc2[nH]1	20%	-11%	-14%	u
O=C(NCCc1ccccc1)c1ccc(Cl)c(S(=O)(=O)N2CCCC2)c1	-7%	x	x	x
COC(=O)NC(c1ccccc1)[C@@]1(C(=O)OC)CCCC1=O (stereo partly drawn)	x	x	1%[12.9 µM]	x
CCN(CC)S(=O)(=O)c1cccc(C(=O)Nc2ccc(C#N)cc2)c1	25µM*	x	-2%	x
CCC(C)(C)c1ccc(OCCCC[n+]2cccc(C)c2)c(C(C)(C)CC)c1	32µM*	u	1%	u
CCN(CCNC(=O)C1CCN(Cc2nc(-c3cccc(Cl)c3)oc2C)CC1)c1ccccc1	40µM*	11µM*	-21%	14µM*
C/C=C/C(=O)OCC(=O)Nc1ccc(OC)c(Cl)c1	-4%	10µM*	-1%	8.9µM*
CCCCNC(=O)CCCCCn1c(=O)[nH]c2cc(C(=O)OC)ccc2c1=O	-1%	-20%	1%	-9%
COc1cccc([C@@H]2Oc3ccc(OC)cc3C(=O)[C@H]2OC(=O)NC2CCCC2)c1	x	x	-5%	x
COc1ccc(CN2C[C@H](Sc3nc4ccccc4[nH]3)C[C@H]2C(=O)N(C)C)c2ccccc12	1%	-1%	x	-17%
COc1cccc(NC(=O)CSc2c3c(nc4ccccc24)CCCC3)c1	32µM*	8%	3%	-2%
SMILES	FMDV antiviral	Vaccinia Venus	Giardia FBPA inh	Vaccinia mCherry
Cn1c(=O)n(C)c2cc([N+](=O)[O-])c(N3CCN(C(=O)c4cccc(Cl)c4)CC3)cc21	35µM*	-14%	-1%	-7%
COC(=O)[C@@H]1C[C@@H](NC(=O)c2cccc3c(C)c(C)[nH]c23)CN1Cc1cccc2ccccc12	-2%	16%	x	7%
N#CC(c1ccc(Cl)cc1)c1ccc2c(C(F)(F)F)cc(C(F)(F)F)nc2n1 (stereo not drawn)	u	14µM*	-14%	x
Cc1ccccc1N=CC1=C(O)c2ccccc2C1=O	8.9µM*	3%	-12%	-10%
CCOc1ccc(S(=O)(=O)N2CCN(S(=O)(=O)c3ccc(C(C)=O)cc3)CC2)cc1	-15%	-5%	1%	i
CCOC(=O)N1CCN(c2ncnc3c2cnn3-c2ccc(Cl)cc2)CC1	x	x	3%	x
CCC(O)(c1ccc(OC)cc1)C(CN1CCOCC1)c1ccccc1 (stereo not drawn)	-13%	x	-8%	x
COc1ccc(F)cc1-c1cc(NC=O)c2ncc(-c3cc(OC)c(OC)c(OC)c3)n2c1	32µM*	u	x	u
CS(=O)(=O)Nc1cccc(NC(=O)C2Cc3c(-c4cccc(F)c4)ccnc3O2)c1 (stereo not drawn)	-1%	10µM*	x	8.9µM*
Nc1cc(N)cc(N)c1	x	-15%	x	i
O=C(NC1=C(NC2CCS(=O)(=O)C2)C(=O)c2ccccc2C1=O)c1ccccc1 (stereo not drawn)	u	x	1.3µM*	x
C/C(=N\NC(=O)c1c[nH]c2ccccc12)c1ccco1	x	0%	-10%	-12%
Cc1cccc(NC(=O)CN2CCN(C(=O)CNC(=O)c3ccc(-c4ccccc4)cc3)CC2)c1C	20µM*	u	x	-11%
Cc1sc(NC(=O)c2ccco2)nc1-c1ccc2c(c1)CC(C)N2C(=O)C1CC1 (stereo not drawn)	14µM*	x	-13%	x
